Source: PubChem
In the library only some 12% were active in any assay of this set; here they are far more common.
HCV inhibitor – blocks hepatitis C virus; AID 651820; actives 3.4% (n = 340,000); Potency, µM (highest dose often 41.8 µM), without a hit: top-dose activity change, negative = inhibition, hits mostly inhibitors; Huh7.5.1 HCVcc-Cre infection, luciferase reporter, 44 h; also: % is scaled to controls: 0 for no effect and ±100 for the full control effect
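Infectious HCV cell culture screen: compound-treated cells (1,000/well, pre-plated 4 h) are infected with HCVcc-Cre at roughly 0.5 moi and grown 44 h. Infection is quantified by luciferase signal after 15 min substrate incubation at room temperature.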
NS1 function inh – inhibitors of influenza NS1 protein function; actives 0.4% (n = 270,000); Potency, µM (top dose mostly 46.1 µM), for inactives: at the top dose activity, positive = more growth; calls by dose curve; also: actives are rising curves; nearly all actives have a fitted effect of over 50% in size
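OD600 was taken as the measure of yeast growth restored by compound in an NS1-expressing S. cerevisiae strain. Cells had been washed out of glucose medium and diluted 1:100 into galactose -URA medium, pH 6.0.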
Pf growth 48h – P. falciparum growth inhibition at 48 hours (one generation); P. falciparum luciferase growth in erythrocytes, 48 h; Potency, µM (titrated, usually from 28.7 µM), without a hit: top-dose activity change, negative = inhibition, actives largely listed as inhibitors; actives 5.9% (n = 310,000); also: % is scaled to controls: 0 for no effect and ±100 for the full control effect
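A one-generation exposure of luciferase-tagged malaria parasites in RPMI 1640/Albumax erythrocyte culture, 37 C and 5% CO2. Inhibition is inferred from decreased luminescence after adding detection reagent.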
SARS PLP yeast – blocks SARS-CoV papain-like protease in a yeast assay | Potency, µM (series often up to 32.9 µM), inactives show top-dose activity, positive = growth rescue, hits mostly activators | AID 485353 | actives 0.19% (n = 330,000) | S. cerevisiae expressing SARS-CoV PLpro, growth rescue; calls by dose curve; also: 0% is about no effect; nearly all actives have a fitted effect of over 55% in size
Pf growth 96h – P. falciparum growth inhibition at 96 hours; Potency, µM (highest dose often 28.7 µM), inactives show at the highest dose activity change, negative = inhibition, most hits filed as inhibitors; AID 504834; actives 6.9% (n = 320,000); P. falciparum luciferase reporter growth, 96 h; also: % is scaled to controls: 0 for no effect and ±100 for the full control effect
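Cell-based qHTS: luciferase-tagged P. falciparum in erythrocytes (2% hematocrit, 0.05% parasitemia final) incubated with compounds for 96 hours, 37 C, 5% CO2; luciferase detection reagent then added and luminescence measured.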
AMA1-RON2 inh – inhibitors of Plasmodium falciparum AMA1-RON2 interaction; actives 0.2% (n = 360,000); AID 720542; Potency, µM (highest dose often 58.2 µM), without a hit: at the top dose activity change, negative = inhibition, actives largely listed as inhibitors; AlphaScreen AMA1-biotinylated RON2 peptide binding;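 also: 0% = vehicle wells and -100% = peptide control; nearly all actives have a fitted effect of over 45% in size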
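AMA1 (3D7) with his tag at 25 nM final met compounds first, then biotinylated RON2 peptide at 25 nM; detection used donor plus acceptor beads, 10 µg/mL apiece, read by AlphaScreen after 30 min at room temperature.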
Starred values were filed as active, the others as inactive; ? = inconclusive; nt = no result shown; [ ] = another dose, or the depositor's remark. Unless noted, calls follow the shape of the dose curve; as a rule, active = well fitted curve in the direction sought with a large enough effect; inconclusive = small, poorly fitted or top-dose-only effect, or another doubt; inactive = no such curve, though single readings can be large; an effect the other way counts as inactive or inconclusive. Potency is read from the fitted curve at half-maximal effect.

SMILES | HCV inhibitor | NS1 function inh | Pf growth 48h | SARS PLP yeast | Pf growth 96h | AMA1-RON2 inh
CCCCCCN1C2=NCCCN2c2ccccc21 | ? | -4% | ? | -1% | 12µM* | 3%
CCN(Cc1cc2ccccc2[nH]c1=O)C(=O)c1cccc([N+](=O)[O-])c1 | -18% | 4% | 11% | 0% | 3% | -9%
COc1ccc(C(=O)O/N=C(\N)c2ccccc2Cl)cc1OC | 10µM* | -31% | 10%[0.00184 µM] | -6% | 5.2µM* | 12%
CCCN(CCC)CCCNC(=S)Nc1ccc2nc(N3CCCC3)cc(C)c2c1 | 10µM* | nt | 1.5µM* | 0% | ? | -1%
Cc1cc(C(=O)NCc2cc(C)n(C)n2)sc1-c1ccccc1 | 4µM* | -34% | -7% | -4% | 0% | 1%
Nc1ccc(C2(c3ccc(N)cc3)c3ccccc3-c3ccccc32)cc1 | 8.9µM* | ? | 7% | -11% | 34% | -17%
CCNC(=O)CC1C(=O)N(c2ccc(C)cc2)C(=O)N1CCc1sccc1C (stereo not drawn) | 0% | -9% | -11% | 0% | -8% | -1%
CCN(c1ccccc1)S(=O)(=O)c1ccc(OC)c(NC(=O)C2CC2)c1 | -23% | nt | ? | -9% | -24% | 17%
O=C(CSc1nnc(CNC(=O)c2c(F)cccc2Cl)o1)Nc1ccccc1 | -18% | -3% | 18% | 9% | 77% | 4%
Cc1cc(C)n(C(=O)CNC(=O)c2ccc(Cl)cc2Cl)n1 | 6% | -28% | 25% | -5% | 34% | -11%
CC(C)(CO)NC(=S)NCc1ccco1 | 11% | 2% | ? | -1% | 35% | 0%
CCc1noc(C)c1C(=O)NC1CC(C)(C)Cc2c1cnn2-c1ccccc1 (stereo not drawn) | nt | -7% | -23% | -3% | 9.3µM* | nt
COC(=O)c1cc(Cl)cc2c(C)c(C3(O)CCCCC3)[nH]c12 | 8.9µM* | -60% | 54% | -22% | 42% | -5%
O=C(c1cc(COc2c(F)cccc2F)on1)N1CCC(c2ccncc2)CC1 | 5µM* | 7% | ? | -1% | ? | 16%
COc1ccc(C2/C=C\CN(Cc3ccc(N(C)C)cc3)CC(=O)N2Cc2ccc(F)cc2)cc1 (stereo not drawn) | -4%[8.37 µM] | -8% | ? | -2% | ? | 16µM*
O=S1(=O)C[C@H](N2CCN(CC3CC3)CC2)[C@@H](COCc2ccccc2)N1 | nt | nt | nt | nt | nt | 22%
CCn1c(SCC(=O)Nc2ccc(C)cc2)nnc1-c1ccc(O)cc1 | -26% | 5% | ? | 2% | 2.6µM* | 27%
Cc1nc(CN(C)Cc2nc(Cc3ccccc3Cl)no2)cs1 | 10% | -2% | 1% | 1% | -1% | 2%
O=C(Nc1ccc2oc(-c3cccnc3)nc2c1)c1ccc2c(c1)OCCO2 | -28% | 8% | 8.3µM* | 0% | ? | -11%
CCOC(=O)c1cc2c(C)n(-c3ccc(C)cc3)c(C)c2ccc1=O | 11µM* | -83% | ? | -19% | 0% | -23%
COc1ccc2nccc(/C=C/c3ccnc4ccc(OC)cc34)c2c1 | ? | -3% | 3.3µM* | 0% | 3.7µM* | -19%
COc1ccc(-c2noc(CSc3nc(N)cc(=O)[nH]3)n2)cc1 | 25µM* | 5% | 73% | -3% | 53% | 2%
COc1cccc(-c2ncc3ccccc3c2COC(=O)c2ccc(F)cc2)c1 | ? | nt | ? | 1% | ? | -2%
C/C(=N/S(=O)(=O)c1ccc(Cl)c(Cl)c1)OCC(C)(C)C | nt | 0% | nt | nt | nt | nt
CCCC/C(O)=C1\C(=O)CCCC1=NCCc1c(C)[nH]c2ccccc12 | -13% | -9% | ? | -2% | ? | -20%
CC1CC(C)(C)CC2(C1)NC(=O)N(CC(=O)N1CCN(S(=O)(=O)c3cccs3)CC1)C2=O (stereo not drawn) | 17% | nt | 9.3µM* | -9% | ? | -9%
